The values that follow come from PubChem BioAssay (NCATS).

Records with an inconclusive call do not appear. Active and inactive are the calls of the source. Calls follow the shape of the dose curve; as a rule, active = well fitted curve in the direction sought with a large enough effect; inconclusive = small, poorly fitted or top-dose-only effect, or another doubt; inactive = no such curve, though single readings can be large; an effect the other way counts as inactive or inconclusive.

Test [1] can be described thus: P-glycoprotein substrates identified in KB-3-1 adenocarcinoma cell line, qHTS therapeutic library screen (AID 1346986). Also: nearly all actives have a fitted effect of over 60% in size. The procedure, abridged:
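Viability by CellTiter-Glo after 72 h compound exposure at 37 degree C, 5% CO2. Cytotoxic call: curve class -1.1 to -2.4, maximum response >50%, AC50 < 10 uM, compared across KB-3-1 and P-gp-overexpressing KB-8-5-11.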

Test [2] is described as follows: P-glycoprotein substrates identified in KB-8-5-11 adenocarcinoma cell line, qHTS therapeutic library screen (AID 1346987). Also: nearly all actives have a fitted effect of over 65% in size. The procedure, abridged: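 Human cervical adenocarcinoma KB-8-5-11 cells, selected in colchicine to over-express P-gp and assayed without it, were exposed for 72 h to titrated compounds. An ATP-based luminescent viability signal gave AC50.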
For orientation: Quantitative high-throughput screening tests each substance at several concentrations.

Take `CC(C)(O[C@@H]1O[C@H](CO)[C@@H](O)[C@H](O)[C@H]1O)C(OC(=O)/C=C\c1ccc(O)cc1)C(=O)OCc1ccc(O[C@@H]2O[C@H](CO)[C@@H](O)[C@H](O)[C@H]2O)cc1` (stereo partly specified): the Potency entry in test [1] and in test [2] was “inactive” in each case.

For `O=C(c1ccc2nccnc2c1)N1CCCCC1`, the Potency result in test [1] and in test [2] was “inactive” in each case.

As to `COc1c2c(c(CO)c3c1C(=O)OC3)OC1(C)CCC3(O)C(C)(C)OC(=O)CCC3(C)C1C2` (stereo unspecified), the Potency entry in test [1] and in test [2] was “inactive” throughout.

In the case of `C=C(C(=O)O)C1CCC2(C)CCC(O)C(=C)C2C1` (stereo unspecified), the Potency entry in test [1] and in test [2] was “inactive” in each case.

Turning to `COC(=O)C1=CO[C@@H](O[C@@H]2O[C@H](CO[C@@H]3O[C@H](COC(=O)/C=C/c4cc(OC)c(O)c(OC)c4)[C@@H](O)[C@H](O)[C@H]3O)[C@@H](O)[C@H](O)[C@H]2O)[C@@H]2C(CO)=CC[C@H]12`, the Potency result in test [1] and in test [2] was “inactive” each time.

On to `CNC12CC3C[C@@](C)(C1)C[C@](C)(C3)C2`, for which the Potency result in test [1] and in test [2] was “inactive” in each case.

Consider `COc1cc(C(=O)O)ccc1OC1OC(CO)C(O)C(O)C1O` (stereo unspecified), for which the Potency result in test [1] and in test [2] was “inactive” in each case.

For `C[C@@H]1O[C@@H](O[C@H]2[C@H](O[C@H]3CC[C@@]4(C)C(CC[C@]5(C)C4CC=C4[C@@H]6CC(C)(C)CC[C@]6(C(=O)O[C@@H]6OC[C@H](O)[C@H](O)[C@H]6O[C@@H]6O[C@@H](C)[C@H](O[C@@H]7O[C@H](CO)[C@@H](O)[C@H](O)[C@H]7O)[C@H](O)[C@H]6O)[C@H](O)C[C@]45C)C3(C)C)O[C@H](CO)[C@@H](O[C@@H]3OC[C@@H](O)[C@H](O)[C@H]3O)[C@@H]2O)[C@H](O)[C@H](O)[C@H]1O` (stereo partly specified), the outcome in test [1] and in test [2] was “inactive [at 9.29 µM]” in each case.

As to `C=C[C@@H]1[C@H](O[C@@H]2O[C@H](CO)[C@@H](O)[C@H](O)[C@H]2O)OC=C(C(=O)O)[C@H]1CCOC(=O)/C=C/c1ccc(O)c(O)c1`, the Potency entry in test [1] and in test [2] was “inactive” throughout.

In the case of `COC(=O)C1=COC(OC2OC(CO)C(O)C(O)C2O)C2C1C=CC2(O)CO` (stereo unspecified), the Potency entry in test [1] and in test [2] was “inactive” throughout.

Regarding `C=CC(C)(C)C12C=C(OC)C(=O)N3C(C(C)C)C(=O)NC31N(OC)c1ccccc12` (stereo unspecified), the Potency entry in test [1] and in test [2] was “inactive” each time.

Regarding `C/C(=C\CCC(C)CCO)C(=O)OC1(C)CCC2C(C(=O)O)=COC(OC3OC(CO)C(O)C(O)C3O)C21` (stereo unspecified), the Potency entry in test [1] and in test [2] was “inactive” throughout.

`COc1c2c(c(C)c3c1C(=O)OC3)O[C@@]1(C)CC(O)C(C(C)(C)O)[C@](C)(CCC(=O)O)[C@H]1C2` (stereo partly specified): the Potency result in test [1] and in test [2] was “inactive” throughout.

As to `CC1(c2nc3c(C(N)=O)cccc3[nH]2)CCCN1` (stereo unspecified), the Potency entry in test [1] and in test [2] was “inactive” each time.

Consider `CC(=O)O[C@H]1[C@H](O[C@H]2[C@@H]3C=CO[C@@H](O[C@@H]4O[C@H](CO)[C@@H](O)[C@H](O)[C@H]4O)[C@@H]3[C@@]3(CO)O[C@@H]23)O[C@@H](C)[C@H](OC(=O)/C=C/c2ccccc2)[C@H]1OC(=O)/C=C/c1ccccc1`, for which the outcome in test [1] and in test [2] was “inactive [at 9.29 µM]” throughout.

With `COC(=O)CC(O)CC(O)/C=C/c1c(C)ccc2c1C(O)CC(C)C2` (stereo unspecified), the Potency result in test [1] and in test [2] was “inactive” each time.

As to `CCCOC(c1cc2nccc(C(=O)O)c2[nH]1)c1ccccc1Cl` (stereo unspecified), the Potency entry in test [1] and in test [2] was “inactive” each time.

Consider `CC1C(=O)OCC2=CCN3CCC(OC(=O)C(C)(O)C1(C)O)C23` (stereo unspecified), for which the Potency entry in test [1] and in test [2] was “inactive” in each case.

For `CC1=CC(=O)CC(C)(C)[C@H]1/C=C/C(CO)O[C@@H]1O[C@H](CO)[C@@H](O)[C@H](O)[C@H]1O` (stereo partly specified), the Potency result in test [1] and in test [2] was “inactive” in each case.

Turning to `Cc1cc(=O)oc2c(C=O)c(O)ccc12`, the Potency entry in test [1] and in test [2] was “inactive” each time.

On to `COc1c2c(c(C)c3c1C(=O)OC3)OC1(C)CC(O)C34OC(OC)(OC3(C)C)C(O)CC4(C)C1C2` (stereo unspecified), for which the Potency entry in test [1] and in test [2] was “inactive” each time.

As for `CC1(C)CC[C@]2(C(=O)O[C@@H]3O[C@H](CO[C@@H]4O[C@H](CO)[C@@H](O)[C@H](O)[C@H]4O[C@@H]4O[C@H](CO)[C@@H](O)[C@H](O)[C@H]4O)[C@@H](O)[C@H](O[C@@H]4O[C@H](CO)[C@@H](O)[C@H](O)[C@H]4O)[C@H]3O)CC[C@]3(C)C(=CCC4[C@@]5(C)CC[C@@H](O)[C@@](C)(C(=O)O[C@@H]6O[C@H](CO)[C@@H](O)[C@H](O)[C@H]6O)C5CC[C@]43C)[C@@H]2C1` (stereo partly specified), the outcome in test [1] and in test [2] was “inactive [at 9.29 µM]” each time.

With `CC(C)=CCC/C(C)=C/CO[C@@H]1O[C@H](CO)[C@@H](OC(=O)/C=C/c2ccc(O)cc2)[C@H](O[C@@H]2O[C@@H](C)[C@H](O)[C@@H](O)[C@H]2O)[C@H]1O`, the Potency entry in test [1] and in test [2] was “inactive” in each case.

Consider `O=C1NC2CCc3nc4ccccc4c(=O)n3C2=Nc2ccccc21` (stereo unspecified), for which the Potency entry in test [1] and in test [2] was “inactive” throughout.

Turning to `C/C1=C\CCC(C)CCO[C@@H]2O[C@H](CO[C@@H]3OC[C@H](O)[C@H](O)[C@H]3OC1=O)[C@@H](O)[C@H](O)[C@H]2O` (stereo partly specified), the Potency result in test [1] and in test [2] was “inactive” throughout.

For `CC(O)(CC(=O)O)CC(=O)OCc1ccc(O[C@@H]2O[C@H](CO)[C@@H](O)[C@H](O)[C@H]2O)cc1` (stereo partly specified), the Potency result in test [1] and in test [2] was “inactive” in each case.

Consider `O=C(O)Cc1cn(C2OCC(O)C(O)C2O[C@@H]2O[C@H](CO)[C@@H](O)[C@H](O)[C@H]2O)c2ccccc12` (stereo partly specified), for which the Potency entry in test [1] and in test [2] was “inactive” in each case.

Regarding `COC(=O)C1=CO[C@@H](O[C@@H]2O[C@H](CO)[C@@H](O)[C@H](O)[C@H]2O)[C@H]2[C@@H]1C=C[C@@]21C=C([C@H](C)O)C(=O)O1`, the Potency entry in test [1] and in test [2] was “inactive” in each case.
